Results as given in the supplement of paper PMC11417369.
In all, about 25,000 sequences were measured (“ln(normalized median fluorescence intensity)”: median about 6.7, highest 2% from about 10 on). The list comes from a sample in which the highest values are over-represented; it also holds similar and randomly drawn sequences.

system: PfHDP1 homeodomain (GST-tagged); test: gcPBM binding intensity (ln(normalized median fluorescence intensity)); higher = stronger DNA binding
How it was run: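 Plasmodium falciparum DNA-binding domains carrying a GST tag were expressed in E. coli and applied for 1 h, at about 25 μg on average, to an Agilent 4 × 180k array. The array held primer-extended double-stranded 36-bp intergenic genomic probes together with negative controls, and binding took place in 1× PBS with 1% milk, 0.2 mg/ml BSA, 0.5% salmon testes DNA and 0.03% Triton X-100. An Alexa488 anti-GST antibody detected bound protein, and the array was scanned at 488 nm. Binding intensity is taken as the highest Masliner-normalised natural-log median intensity across replicate spots of either probe orientation.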

Row | Sequence | gcPBM binding intensity (ln)
1 | TATAAACCCACCTACACACACAACGTAAATGCATTG [CACACA_site2238] | 6.96
2 | AAAAAAAATGGATGATCACACACTTCATAAAAATTG [CACACA_site2213] | 6.14
3 | TGTAGTCTGGAGAAAAGTACATAGTATCTGATAACC [XGTACX_site2018] | 6.4
4 | TTTTTTTTGGTATAATGTACATTTTCACTTATGTAT [XGTACX_site3259] | 6.97
5 | TTTTTTATTATTATGTGTACGAATATGTGCATATAA [XGTACX_site1364] | 9.93
6 | ACTATATTTCATAACAGTACATATTCCTGAAACATC [XGTACX_site4924] | 6.43
7 | TTCTTTTTTCGACACACACACACAAGAAGATATATA [CACACA_site7456] | 7.11
8 | ACAAATAAATAAATATGTACTTAATTATATAATTGA [XGTACX_site5626] | 6.16
9 | TTTTGTACAAAAATAATGCACACTATATCAAGTTTT [CACACA_site3595] | 10.4
10 | AAAAGGAAGATATATACACACATACAAATATTTATA [CACACA_site7093] | 6.71
11 | AATATTCAATATAAAGTGCATTATTGTGGACCTAAT | 8.94
12 | CATATATACAGTAACACACACAAAAAAATATGAATA [CACACA_site3996] | 6.91
13 | TACCAATGCATAACGGTGCAAAAAAATAAGGAATAA | 10.3
14 | CCATAATATTATAGACGTACGAATATATATAAAAGA [XGTACX_site7295] | 7.24
15 | TGTGTGTGTATATGTGTGCACATATAAAATAGAAGA [GTGCAC_site9714] | 10.5
16 | AAAATATAAAATAATGCACACATAAACAAAAAATCA [CACACA_site8382] | 10.5
17 | AAAAATATAAAAATAGCACACATATATACATATATA [CACACA_site7901] | 6.67
18 | AAAATGTGCATATTTGCACACTTCAATATATATATA [CACACA_site1791] | 11.2
19 | GTACACCTATAATATACACACAACAAATATGCACAT [CACACA_site6603] | 10.2
20 | ATATGCACTCATTGTGCACACGCATATTACGAAAAG [CACACA_site2637] | 11.6
21 | AATTAAAAAGTTTTTAATGTTTTTAATTTTTTCCAC [XGTACX_negctrl_site423] | 5.99
22 | ATTTTAAATTTATCTGTGCACAGTATTATATAAGCA [GTGCAC_site9806] | 10.8
23 | TATTTATATGTATATACATGCACATATATATGAAAC [TGCATGCA_site1005] | 8.8

Row | Sequence | gcPBM binding intensity (ln)
24 | ATAATTAGTTCAATTTTTTTTTTTTTTTTTTTTTTT [CACACA_negctrl_site1371] | 6.91
25 | TTATTTATTTTTATATGTACACAAAAAAAAAAAAAA [XGTACX_site1459] | 6.53
26 | TTTTTTTTTTTTTTGTGTACATATAATGCACATTAT [XGTACX_site6505] | 10.1
27 | TCACTATAATAATTTACACACATTTTAAGAAAATGT [CACACA_site3530] | 6.61
28 | ATTAAAAAAAAAAAAAAAAAAAAAAAAAAAAAAAAA [CACACA_negctrl_site1060] | 6.3
29 | AGTCTGAATAAAATTACACACATATACCTATAAATA [CACACA_site6929] | 6.4
30 | AATAGATTTTTATGCGTGCACACATTTAACAAAAAA | 10.3
31 | AAAATATTTTAATGTTGTACATTAATATATTATATA [XGTACX_site2513] | 6.03
32 | TATTATATTATACATACACACCCATATAATATGTTT [CACACA_site8191] | 6.85
33 | TAATATACTTAATACACACACGAATATTTATAAATA [CACACA_site6675] | 6.97
34 | TAAGTAATAGTTTGTGCACACTCAAGTATATCATAT [CACACA_site4035] | 11.1
35 | AAATATATCATACAAAGTACTTGGAATTAATATATA [XGTACX_site8907] | 6.3
36 | CATATAAATACATGCACACAAAAATATCAATACATT [CACACA_site2392] | 8.76
37 | ATTATTTATTATTTCTGTACGTATAAAAATAACATT [XGTACX_site1671] | 6.67
38 | ATACATCAAGGACACACACACACACCCACACCCACA [CACACA_site8013] | 6.71
39 | ATTTTCTTTCTATGCACACGCACGTATTTGCACCCA [CACACA_site3350] | 10.9
40 | AATAAATTAAAACAGGTGCACTATATTACACACGCT | 9.7
41 | TTATGATAACTTTGCACACACTTAGGAAAAGTTATG [CACACA_site6836] | 10.6
42 | GCACATATGAATATAATACACACTTGTATTATTAAT [CACACA_site1841] | 6.59
43 | TATAATATATTTTAATGTACGTACATCCCGATTAAT [XGTACX_site7651] | 6.63
44 | TTTTTTTTTTTTTATTGTACTTATTTTTTTATGTTT [XGTACX_site7725] | 5.96
45 | TATATAGATATGATAGTGCATTTTTAGAAAACATAA [GTGCAC_site9962] | 7.95
46 | GAAAATAAAATAAATGCATGTAAATTTAATGTAATG [TGCATGCA_site996] | 6.88

Row | Sequence | gcPBM binding intensity (ln)
47 | ATAATTATTAAGAGAACATGCAAAATATATATGTTT [TGCATGCA_site503] | 6.68
48 | CTCTATAAATGCTGCACACACATTTAATTATTTAAG [CACACA_site2582] | 8.11
49 | TATATCCACATTTTTAGTACTTAAAAATAAATAAAC [XGTACX_site3826] | 6.62
50 | TGCTTTTCTTTTTGCACACTTATGCATATATATATA [CACACA_site2583] | 10.8
51 | ATTTGCTCACAAGAAGCACACAAAAAAAGAAAAAAA [CACACA_site9338] | 7.34
52 | TTATAATATATATAAAAGAAAAAAAATTATAATATA [CACACA_negctrl_site90] | 6.53
53 | ATATATATATAAAGTTGTACATTTTTTATTTTTTCA [XGTACX_site7847] | 8.52
54 | TAATTATCACATTGCACACACATTTCCTTTTACATT [CACACA_site3443] | 9.61
55 | ATATATATATATATAGTGCACATTTATATAATTATT | 10
56 | AAATGTATACACATGGTGCGTAATATATTATATATA [GTGCAC_site9877] | 7.85
57 | AATGGGGAAGGTTCTACACACAACGCAAATGCCTTA [CACACA_site2758] | 6.41
58 | TATACTTGTAAATGCACACATAAGATGCGACTAATG [CACACA_site2118] | 9.37
59 | AAGGTGGGAAAAAATAGTACACAACAAAAATGTATG [XGTACX_site8741] | 6.64
60 | TACTTTTTAGGAAAGTGTACAAGCATATAAGGAATA [XGTACX_site2834] | 6.83
61 | ACACATACACATTAGGTGCACATAATTCAATATTAC [GTGCAC_site9862] | 10.6
62 | ATATACTTATATATTGCACACATCTAATATTTTGAA [CACACA_site3165] | 10.5
63 | TGTTAATAAAGGTGTACACAAAATAAAAAAAATTAT [CACACA_site4288] | 7.2
64 | ATATTTATACTATACACACCCAATTTAAAAAAAAAT [CACACA_site1163] | 7.11
65 | TTTTTTTTTAAAGAAAATAAAAATATGTACTTGACA [CACACA_negctrl_site1113] | 6.05
66 | AATATAAAATAATGCACACATAAACAAAAAATCAAA [CACACA_site1371] | 10.4
67 | ATATATTTTTAGCACAGTACAATATAATTAAATATA [XGTACX_site6779] | 7.02
68 | ATAAACAAAAAAAAAAAATATATCAATATATATATA [CACACA_negctrl_site299] | 8.7
69 | CTATTTTATATGTGCACACATATACACCCACAAATA [CACACA_site1131] | 10.1

Row | Sequence | gcPBM binding intensity (ln)
70 | AAAAAATTATACCTTTGTACATAAATAAAATATTAT [XGTACX_site418] | 6.23
71 | TGATTCTAACTTATGGTGCAACATTATGGACACCGT | 10.5
72 | AAGATAAAATGATGCACACAAAAGGGTGTAATATAT [CACACA_site1706] | 8.59
73 | TTAATTTATTTATGCACACATATATAATTACACATA [CACACA_site4544] | 10.7
74 | GAAAAATTAATAAATAAACACACATATATATATATA [CACACA_site8835] | 9.29
75 | CACTTAAAAAAAATACGTACACATATATATATATAT [XGTACX_site2054] | 9.39
76 | ATACGCACACATATATGTACATATTGTATATATATA [XGTACX_site3962] | 8.34
77 | GCTTGTACATTTTTAAAAAATGACTTCGAAAGGAAT [CACACA_negctrl_site453] | 7.01
78 | TGTGCATAATTTTGTGCACACCACGCTAATAATTTT [CACACA_site2915] | 11.5
79 | TTTATTAAAATATTCTCACACACCAAAATATGTATG [CACACA_site932] | 6.42
80 | ATATATATATAGTGCACACTTAAGAATATAAAGAGG [CACACA_site1151] | 10.7
81 | TTTTGTTATAAATAATGTACATATTTATTTAAAATT [XGTACX_site6610] | 6.25
82 | AATATAAACAGACACACACACATATAGATTTATATT [CACACA_site7382] | 6.8
83 | CATATAGATTTGTTCACACACACACTAAAAAAAAAA [CACACA_site7212] | 6.7
84 | TCCTTTTTTTTTTATGCACACACAATTATACATTCC [CACACA_site9287] | 10.5
85 | TCGTCTCAATAATTATAATAAAAAAATTCCTAAGTC [CACACA_negctrl_site338] | 6.28
86 | TATATAAATGGACACACACACACCTTATAATTATTA [CACACA_site6093] | 6.85
87 | TTTCTTCGAAATAGAACACTTGTGCAAAATAAGCAA [XGTACX_negctrl_site361] | 11.2
88 | AAATTCATAAAAATATTTTATAATTATATATAGAAT [TGCATGCA_negctrl_site343] | 6.34
89 | TTTTCATTTTTCTTTACACACATATATATATATATA [CACACA_site2236] | 9.23
90 | AATTTTTTTTTTTTGTTGCACTTTTAGAGTTTTAAT [GTGCAC_site9519] | 7.37
91 | ATATATATATATCAGAGTACATTCTTTAAAATATAT [XGTACX_site5915] | 8.7
